Rows were chosen to be rich in hits. Some 5.3% of all compounds tested hit in one or more screens of this group.
FMDV antiviral = High Throughput Screening for Foot and Mouth Disease Virus Antivirals; FMDV antiviral cell-based qHTS; Potency, µM (titrated, usually from 57.9 µM), for the others: top-dose activity change, negative = inhibition, hits mostly inhibitors; 1.2% of 410,000 active; AID 1159524, 2015; calls by dose curve; tested in HEK293T cells; also: read-out not given here; nearly all actives have a fitted effect of over 45% in size
Marburg entry inh = qHTS for inhibitors of binding or entry into cells for Marburg Virus; Marburg virus pseudotyped entry inhibition, cell reporter; Potency, µM (doses to about 37.8 µM), without a hit: at the top dose activity change, negative = inhibition, most hits filed as inhibitors; 1.8% of 300,000 active; calls by dose curve; tested in HEK293 cells
Vaccinia mCherry = qHTS for Stage-Specific Inhibitors of Vaccinia Orthopoxvirus: mCherry Reporter Primary qHTS. 0.63% of 310,000 active. AID 720579, 2013. Potency, µM (series often up to 36.5 µM), without a hit: top-dose activity change, negative = inhibition, actives largely listed as inhibitors. Vaccinia virus mCherry reporter infection, fluorescence; calls by dose curve; tested in A549 cells; also: nearly all actives have a fitted effect of over 35% in size
LASV entry inh = qHTS for Inhibitors of binding or entry into cells for Lassa Virus. Lassa virus pseudotype entry inhibition, cell reporter. Potency, µM (highest dose often 37.9 µM), inactives show at the highest dose activity change, negative = inhibition, actives largely listed as inhibitors. 1.2% of 300,000 active. AID 540256, 2011; calls by dose curve; tested in HEK293 cells; also: nearly all actives have a fitted effect of over 50% in size
HCV inhibitor = qHTS Assay for Inhibitors of Hepatitis C Virus (HCV); Huh7.5.1 HCVcc-Cre infection, luciferase reporter, 44 h; Potency, µM (top dose mostly 41.8 µM), for the others: top-dose activity change, negative = inhibition, hits mostly inhibitors; 3.4% of 340,000 active; AID 651820, 2012; active = well fitted inhibition curve with a large enough effect; inconclusive = small, poorly fitted or top-dose-only effect, or another doubt; inactive = no such curve, though single readings can be large or run the other way
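Infectious HCV cell culture screen: compound-treated cells (1,000/well, pre-plated 4 h) are infected with HCVcc-Cre at roughly 0.5 moi and grown 44 h. Infection is quantified by luciferase signal after 15 min substrate incubation at room temperature.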
Vaccinia Venus = qHTS for Stage-Specific Inhibitors of Vaccinia Orthopoxvirus: Venus Reporter Primary qHTS; 0.46% of 330,000 active; AID 720580, 2013; Potency, µM (titrated, usually from 36.5 µM), for the others: at the top dose activity change, negative = inhibition, actives largely listed as inhibitors; Vaccinia virus Venus reporter expression, fluorescence; calls by dose curve; tested in A549 cells; also: nearly all actives have a fitted effect of over 30% in size
* hit, by the source's call; i = inactive; ? = inconclusive; · = no result shown; [ ] = another dose, or the depositor's remark. % is scaled to controls: 0 for no effect and ±100 for the full control effect; potency is read from the fitted curve at half-maximal effect.

SMILES	FMDV antiviral	Marburg entry inh	Vaccinia mCherry	LASV entry inh	HCV inhibitor	Vaccinia Venus
CCc1cc(C)cc(OCCNC(=O)c2cncc(Br)c2)c1	-25%	?	·	-10%	10µM*	?
C=CC(C)(O)CC/C=C(\C)CCC=C(C)C (configuration not stated)	3%	·	i	·	·	0%
Cn1c(-c2ccccc2)cnc1SCC(=O)N1CCCCC1	16µM*	?	·	3.5µM*	7%	-30%
O=C(c1cccs1)N1CCc2c([nH]c3ccccc23)C1c1ccccn1 (configuration not stated)	0%	·	·	·	0%	·
CCCN(CCC)CCNC(=O)c1cc(Sc2ccc(Cl)cc2)nc2ccccc12	-25%	·	?	?	·	-22%
N#Cc1c(NCc2ccccc2)ccnc1NCc1cccnc1	-15%	?	?	-23%	7.1µM*	?
Cc1cc(C)c2c(n1)nn1c(C)c(CCC(=O)Nc3cccc(C)c3C)c(C)nc21	-27%	19%[46.1 µM]	3%	6%[46.1 µM]	·	0%
COc1cc2ncnc(NCCc3ccccc3)c2cc1OC	20µM*	·	·	·	11µM*	·
CC(=O)c1cccc(NC(=O)COc2ccc3oc(=O)cc(C)c3c2)c1	?	·	-12%	·	16µM*	-5%
Nc1nc[nH]c(=O)c1N	·	·	17%	·	·	-13%
COc1ccc(NC(=O)CC2C(=O)N(C)C(=S)N2Cc2ccc3c(c2)OCO3)cc1 (configuration not stated)	15%	11µM*	-19%	-21%	27%	-12%
COc1ccc(C2c3c(-c4ccccc4O)n[nH]c3C(=O)N2Cc2ccco2)cc1 (configuration not stated)	-3%	-25%	-23%	0.58µM*	-26%	-2%
OCC1CCCCN1CCNCc1cn[nH]c1-c1cccc2ccccc12 (configuration not stated)	-16%	·	·	·	-9%	·
CN(CC(=O)NC1(C)CCS(=O)(=O)C1)S(=O)(=O)c1ccc(Cl)cc1 (configuration not stated)	-16%	29%	-20%	23%	8%	-13%
COc1ccc(/C=N/NC(=O)COc2ccccc2-c2ccccc2)cc1	?	?	?	?	5.6µM*	3.5µM*
COc1cc(/C=C(\C#N)C(=O)Nc2nnc(C(F)(F)F)s2)ccc1OCc1ccc(C(F)(F)F)cc1C(F)(F)F	·	-19%	·	15µM*	·	·
COc1ccc(-n2c(SCC(N)=O)nc3sc4c(c3c2=O)CCC4)cc1	-24%	-3%[46.1 µM]	-6%	7%	10µM*	0%
CCOC(=O)c1ccc(NC(=O)CCc2nc(-c3ccc(C)cc3)no2)cc1	?	-1%	·	?	8.9µM*	·
O=C(Nc1cccc(Cl)c1)OCc1cn(-c2ccccc2)nn1	2.5µM*	16%[46.1 µM]	-2%	?	?	2%
COC(=O)[C@@H]1CCCN1C(=O)c1c(OC)cc(=O)n2c1CCN(Cc1ccc3nsnc3c1)CC2	-4%	·	-10%	·	·	-7%
CC(C)(C)c1cc(NCCCn2ccnc2)n2ncc(-c3ccccc3)c2n1	13%	?	-15%	?	?	-27%
CCc1nnc(N/N=C/c2ccccc2Cl)n1N	·	4%	?	?	1%	?
CN1CCc2c(n(C[C@H](O)CN3C(=O)c4ccccc4S3(=O)=O)c3ccccc23)C1=O	·	-20%	·	·	·	·
CCOC(=O)[C@]12Cc3ccc(C)cc3[C@H]1N(C1CCCCC1)C(=O)c1ccccc12	6.3µM*	·	?	·	·	?
C1=Cc2ccccc2/C1=C\c1ccc2c(c1)OCO2	·	·	-15%	·	·	-14%
SMILES	FMDV antiviral	Marburg entry inh	Vaccinia mCherry	LASV entry inh	HCV inhibitor	Vaccinia Venus
Cc1ccc(C)c(N2CCN(C(=O)CCC(=O)N3CCOc4ccc(Cl)cc43)CC2)c1	-28%	·	?	·	10µM*	?
Cc1ccc(C(=O)N2CCN(C3c4cccc5cccc(c45)C3NS(=O)(=O)c3ccccc3)CC2)cc1 (configuration not stated)	-30%	11µM*	·	13µM*	?	-29%
Cc1ccc(-c2cc(C(=O)N(C)Cc3cnn(C)c3C)c3cc(Br)ccc3n2)cc1	-8%	8.9µM*	-8%	?	?	-12%
CCOc1ccccc1NC(=S)/C(=C(\[O-])c1ccc2c(c1)OCCO2)[n+]1ccc(CC)cc1	2%	7.3µM*	·	12%	-18%	·
Cc1ccc(NC(=O)CN2CCN(C)CC2)cc1Br	-10%	·	·	·	-7%	·
O=C(C=Cc1cccnc1)c1ccccc1	32µM*	13µM*	-15%	?	?	-6%
COc1ccc2c(c1)O[C@@H](c1ccc3c(c1)OCO3)[C@H](OC(=O)Nc1ccc(OC(F)F)cc1)C2=O	·	-7%[14.2 µM]	·	?	·	·
Cc1ccccc1Oc1nc2c(C)cccn2c(=O)c1/C=C(\C#N)C(=O)Nc1c(C)n(C)n(-c2ccccc2)c1=O	32µM*	?	i	?	16%	-8%
CCOC(=O)Cc1csc(NC(=O)/C=C/c2ccco2)n1	2%	·	-6%[7.34 µM]	·	-5%	-2%[7.34 µM]
Cc1cccc(NC(=O)CN2CCN(C(=O)CN3C(=O)NC4(CC(C)CC(C)(C)C4)C3=O)CC2)c1C (configuration not stated)	-29%	·	·	·	?	·
Cc1cc(C)nc(Nc2ccccc2Br)n1	5%	23%	i	13%	-4%	-20%
CCOC(=O)c1ccccc1NC(=O)CSc1ccc(-c2sc(C)nc2C)nn1	?	·	-5%	-7%[46.1 µM]	·	-8%
COc1ccc(/C(O)=C2\C(=O)C(=O)N(Cc3ccco3)[C@@H]2c2cccs2)cc1	·	-1%	·	·	·	·
CN(CC(=O)Nc1cccc(F)c1)CC(=O)Nc1cc(S(=O)(=O)N2CCOCC2)ccc1Cl	?	·	·	·	11µM*	·
COc1ccc(N(CC(=O)NCc2ccccc2OC)S(=O)(=O)c2ccccc2)cc1	-14%	10µM*	i	5%[46.1 µM]	20%	-19%
Cc1c(O)c2c(c(C(=O)/C=C/c3ccccc3)c1O)OC(C)(C)C=C2	·	·	-13%	·	·	-19%
CCN(CCNC(=O)Nc1ccc(Cl)cc1)c1ccccc1	?	?	·	16µM*	14µM*	?

Screening data from PubChem BioAssay.
